# Calls of active or inactive are those of the source.
# Columns and labels:
# [1] = binders of probe aFSTL3 on microarray, primary screen, stem cell growth factor project, biochemical, small-molecule microarray, fluorescence 635/667 (AID 1064); details: higher = more signal;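 further: measures binding of the biotinylated anti-FSTL3 antibody to printed compounds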
# [2] = binders from COS7 lysate, DM2A8 probe, primary screen, torsin A project, cell lysate, small-molecule microarray, fluorescence 635/667 (AID 1065); details: higher = more signal, COS7 lysate expressing mutant human TOR1A
# [3] = binders of probe aFGF2 on microarray, primary screen, stem cell growth factor project, biochemical, small-molecule microarray, fluorescence 635/667 (AID 1067); details: higher = more signal;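 further: measures binding of biotinylated aFGF2 protein to printed compounds on slides; z-score merges feature fluorescence and signal-to-noise across triplicate slides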
# [4] = binders of probe aFGF10 on microarray, primary screen, stem cell growth factor project, biochemical, small-molecule microarray, fluorescence 635/667 (AID 1071); details: higher = more signal;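 further: score merges 667 nm spot intensity and signal to noise from triplicate slides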
# [5] = biological target: Neurogenic locus notch homolog protein 2 (Homo sapiens) (UniProt Q04721); assay: Notch2 binders on small-molecule microarrays, primary screen, biochemical, small-molecule microarray, 635 nm fluorescence, stem cell growth factors (AID 1073); details: Notch2 binding, higher = more signal
# [6] = biological target: Pro-neuregulin-1, membrane-bound isoform (Homo sapiens) (UniProt Q02297); assay: NRG1 binders on small-molecule microarrays, primary screen, psychiatric disease protein project, biochemical, small-molecule microarray, fluorescence 635/667 (AID 1075); details: NRG1 binding, 635 nm fluorescence, higher = more signal;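 further: score combines 667 nm spot fluorescence with signal to noise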
# [7] = test system: Neuregulin-1 EGF-like domain; assay: binders of neuregulin-1 EGF-like domain, primary screen, biochemical, small-molecule microarray, 635 nm fluorescence (AID 1081); details: small-molecule microarray binding, higher = more signal;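 further: binding of the protein to compounds printed on small-molecule microarray slides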
# [8] = FRG1 promoter luciferase signal modulators, primary screen, FRG1 inhibition for FSHD, cell-based, C2C12 myotubes, firefly/Renilla luciferase, luminescence (AID 1084); details: higher = more signal, called active from +8 up or from −8 down
# [9] = binders of probe aFST on microarray, primary screen, stem cell growth factor project, biochemical, small-molecule microarray, fluorescence 635/667 (AID 1086); details: higher = more signal;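 further: score merges 667 nm fluorescence with signal-to-noise of each printed compound spot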
# [10] = binders of probe aHhip on microarray, primary screen, stem cell growth factor project, biochemical, small-molecule microarray, fluorescence 635/667 (AID 1087); details: higher = more signal;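 further: score merges spot fluorescence at 667nm with spot signal to noise ratio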
# [11] = test system: PRMT1 (protein arginine N-methyltransferase 1); assay: PRMT1 binders on small-molecule microarrays, primary screen, biochemical, small-molecule microarray, 635 nm fluorescence (AID 1088); details: small-molecule microarray binding, higher = more signal;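 further: binding of Prmt1 protein to compounds spotted on small-molecule microarray slides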
# [12] = yeast growth modulation, basal conditions, primary screen, YJM789 clinical isolate, OD600, 24 h (AID 1089);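 further: growth of clinical yeast isolate S. cerevisiae YJM 789 seeded 1000 cells per well; test concentration not given here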; details: S. cerevisiae YJM789 growth, higher = more signal, called active from +8 up or from −8 down
# [13] = fission yeast growth modulation, primary screen, strain 972, OD600, 24 h, no modulator (AID 1090);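 further: basal condition with compound alone and no growth modifier present; test concentration not given here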; details: S. pombe 972 growth, higher = more signal, called active from +8 up or from −8 down
# [14] = S. cerevisiae growth modulation with rapamycin, primary screen, strain BY4716, OD600, 96 h (AID 1091); details: higher = more signal, called active from +8 up or from −8 down; further: test concentration not given here
# [15] = biological target: Torsin-1A-interacting protein 2 (Homo sapiens) (UniProt Q8NFQ8); assay: LULL1 binders on small-molecule microarray, primary screen, cell lysate, human LULL1 lysate, 635/667 nm fluorescence (AID 1092); details: hLULL1 lysate binding, 635 nm fluorescence, higher = more signal;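 further: probe is lysate of COS7 cells overexpressing human LULL1; score merges per-feature 667 nm fluorescence with signal-to-noise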
# [16] = E. coli growth modulation, two-sided OD650, primary screen, E. coli filamentation project, strain DRC41, 24 h (AID 1093); details: OD650, 24 h, higher = more signal, called active from +8 up or from −8 down;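 further: MC1000 strain lacking acrAB efflux and sulA so SOS filamentation is blocked; test concentration not given here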
# [17] = small-molecule microarray binders of probe aLefty2, primary screen, biochemical, biotinylated probe, 635/667 nm fluorescence (AID 1094); details: higher = more signal;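 further: score merges spot fluorescence near 667 nm with spot signal-to-noise ratio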
# [18] = test system: Noggin (protein binding on small-molecule microarray); assay: Noggin binders on small-molecule microarray, primary screen, biochemical, 635/667 nm fluorescence (AID 1095); details: 635 nm fluorescence, higher = more signal;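 further: score merges 667 nm feature fluorescence with signal to noise over triplicate slides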
# [19] = biological target: Neurogenic locus notch homolog protein 3 (Homo sapiens) (UniProt Q9UM47); assay: NOTCH3 binders on small-molecule microarray, primary screen, biochemical, 635/667 nm fluorescence (AID 1096); details: NOTCH3 binding, 635 nm fluorescence, higher = more signal
# [20] = small-molecule microarray binders of probe aEGFR, primary screen, biochemical, biotinylated probe, 635/667 nm fluorescence (AID 1097); details: higher = more signal;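 further: probe is a biotinylated anti-EGFR antibody binding compounds printed on slides; score combines fluorescence near 667 nm and signal to noise of each spot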
# Chain of Pro-neuregulin-1, membrane-bound isoform (Homo sapiens) (Q02297 whole entry, looked up, the tested form may be a part, canonical isoform): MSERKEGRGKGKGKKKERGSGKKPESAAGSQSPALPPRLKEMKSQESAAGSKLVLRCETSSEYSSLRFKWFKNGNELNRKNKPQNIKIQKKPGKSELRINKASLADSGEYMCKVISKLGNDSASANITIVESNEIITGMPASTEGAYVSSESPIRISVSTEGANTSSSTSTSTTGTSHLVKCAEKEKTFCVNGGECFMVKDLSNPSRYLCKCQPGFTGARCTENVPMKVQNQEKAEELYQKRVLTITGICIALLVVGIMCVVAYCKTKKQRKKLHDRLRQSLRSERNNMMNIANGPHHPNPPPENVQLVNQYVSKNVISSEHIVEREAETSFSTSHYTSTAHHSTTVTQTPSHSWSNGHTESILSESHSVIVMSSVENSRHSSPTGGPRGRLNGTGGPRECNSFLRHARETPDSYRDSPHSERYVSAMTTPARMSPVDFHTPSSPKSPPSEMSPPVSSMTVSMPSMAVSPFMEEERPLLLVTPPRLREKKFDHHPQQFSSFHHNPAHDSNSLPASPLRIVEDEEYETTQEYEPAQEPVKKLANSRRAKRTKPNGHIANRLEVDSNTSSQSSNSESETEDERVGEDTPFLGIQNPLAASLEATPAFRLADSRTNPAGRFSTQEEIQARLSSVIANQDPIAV
# Chain of Torsin-1A-interacting protein 2 (Homo sapiens) (Q8NFQ8 whole entry, looked up): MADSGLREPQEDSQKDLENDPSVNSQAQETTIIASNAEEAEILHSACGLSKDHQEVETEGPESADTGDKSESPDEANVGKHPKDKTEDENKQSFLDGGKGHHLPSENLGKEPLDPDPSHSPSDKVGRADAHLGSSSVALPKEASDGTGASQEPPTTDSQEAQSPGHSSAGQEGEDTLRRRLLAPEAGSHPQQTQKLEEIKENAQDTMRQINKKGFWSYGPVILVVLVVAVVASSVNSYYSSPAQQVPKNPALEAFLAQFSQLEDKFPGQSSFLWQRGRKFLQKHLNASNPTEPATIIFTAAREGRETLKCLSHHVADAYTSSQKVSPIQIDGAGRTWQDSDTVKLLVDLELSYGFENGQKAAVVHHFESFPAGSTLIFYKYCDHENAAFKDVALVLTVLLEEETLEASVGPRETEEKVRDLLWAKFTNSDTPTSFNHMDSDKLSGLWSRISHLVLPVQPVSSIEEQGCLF
# Chain of Neurogenic locus notch homolog protein 3 (Homo sapiens) (Q9UM47 whole entry, looked up): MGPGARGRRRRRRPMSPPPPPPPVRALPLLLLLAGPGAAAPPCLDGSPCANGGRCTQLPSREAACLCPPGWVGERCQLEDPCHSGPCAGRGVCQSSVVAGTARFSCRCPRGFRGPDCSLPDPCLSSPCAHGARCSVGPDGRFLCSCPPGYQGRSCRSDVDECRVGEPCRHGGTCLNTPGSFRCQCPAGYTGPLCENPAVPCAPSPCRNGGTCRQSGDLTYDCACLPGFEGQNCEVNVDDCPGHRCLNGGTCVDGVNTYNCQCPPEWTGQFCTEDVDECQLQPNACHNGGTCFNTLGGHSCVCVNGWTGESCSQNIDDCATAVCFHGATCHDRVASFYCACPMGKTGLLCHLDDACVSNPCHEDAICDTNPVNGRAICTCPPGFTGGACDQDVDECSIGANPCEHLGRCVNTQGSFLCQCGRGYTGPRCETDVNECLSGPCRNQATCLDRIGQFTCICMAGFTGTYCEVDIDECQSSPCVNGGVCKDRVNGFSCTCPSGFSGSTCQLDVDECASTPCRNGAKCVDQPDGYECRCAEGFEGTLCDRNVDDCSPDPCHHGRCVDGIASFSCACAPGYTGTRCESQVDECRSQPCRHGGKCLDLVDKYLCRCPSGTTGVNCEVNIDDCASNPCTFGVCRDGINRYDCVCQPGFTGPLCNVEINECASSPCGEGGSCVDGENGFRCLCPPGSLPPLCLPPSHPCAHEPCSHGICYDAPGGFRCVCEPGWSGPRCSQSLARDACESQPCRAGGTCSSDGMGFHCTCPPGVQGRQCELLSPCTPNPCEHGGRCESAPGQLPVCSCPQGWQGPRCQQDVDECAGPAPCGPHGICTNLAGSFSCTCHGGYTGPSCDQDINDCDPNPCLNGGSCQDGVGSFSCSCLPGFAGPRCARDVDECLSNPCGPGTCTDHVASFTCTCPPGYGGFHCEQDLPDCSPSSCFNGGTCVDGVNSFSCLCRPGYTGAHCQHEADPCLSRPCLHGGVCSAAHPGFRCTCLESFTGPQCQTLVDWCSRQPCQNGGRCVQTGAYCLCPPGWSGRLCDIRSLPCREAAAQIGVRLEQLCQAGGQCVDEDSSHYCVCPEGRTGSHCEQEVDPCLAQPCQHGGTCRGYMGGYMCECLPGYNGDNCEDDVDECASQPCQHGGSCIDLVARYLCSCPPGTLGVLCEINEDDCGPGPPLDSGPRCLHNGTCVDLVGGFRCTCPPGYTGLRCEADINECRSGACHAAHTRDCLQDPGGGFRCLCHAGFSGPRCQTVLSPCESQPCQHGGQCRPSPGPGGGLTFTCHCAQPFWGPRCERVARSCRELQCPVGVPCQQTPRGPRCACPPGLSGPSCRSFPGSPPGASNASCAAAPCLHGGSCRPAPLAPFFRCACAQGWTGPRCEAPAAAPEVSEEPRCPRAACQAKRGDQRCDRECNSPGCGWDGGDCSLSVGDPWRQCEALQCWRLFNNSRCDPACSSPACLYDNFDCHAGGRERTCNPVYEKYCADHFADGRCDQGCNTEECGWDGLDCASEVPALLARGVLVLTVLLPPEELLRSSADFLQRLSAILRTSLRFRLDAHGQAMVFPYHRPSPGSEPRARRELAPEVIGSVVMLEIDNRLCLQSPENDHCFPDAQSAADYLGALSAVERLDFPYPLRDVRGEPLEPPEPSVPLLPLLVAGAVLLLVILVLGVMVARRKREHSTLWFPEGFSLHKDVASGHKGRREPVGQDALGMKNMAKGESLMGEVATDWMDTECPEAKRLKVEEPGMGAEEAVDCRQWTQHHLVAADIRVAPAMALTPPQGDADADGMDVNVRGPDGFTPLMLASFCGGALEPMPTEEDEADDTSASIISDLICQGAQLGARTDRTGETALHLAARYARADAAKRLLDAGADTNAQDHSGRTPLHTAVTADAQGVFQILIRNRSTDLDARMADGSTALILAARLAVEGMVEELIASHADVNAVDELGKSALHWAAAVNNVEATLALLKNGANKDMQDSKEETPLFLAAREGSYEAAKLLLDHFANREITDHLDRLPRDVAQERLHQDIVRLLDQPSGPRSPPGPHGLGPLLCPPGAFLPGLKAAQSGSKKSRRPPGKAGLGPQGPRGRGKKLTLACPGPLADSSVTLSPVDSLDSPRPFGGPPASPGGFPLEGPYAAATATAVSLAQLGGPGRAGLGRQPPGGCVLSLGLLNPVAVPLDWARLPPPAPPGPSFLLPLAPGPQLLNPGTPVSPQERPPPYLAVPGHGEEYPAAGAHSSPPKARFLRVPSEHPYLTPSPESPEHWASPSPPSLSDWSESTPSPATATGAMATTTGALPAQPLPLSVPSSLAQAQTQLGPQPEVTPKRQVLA
SMILES,composite z-score [1],composite z-score [2],composite z-score [3],composite z-score [4],composite z-score [5],composite z-score [6],composite z-score [7],z-score [8],composite z-score [9],composite z-score [10],composite z-score [11],z-score [12],z-score [13],z-score [14],composite z-score [15],z-score [16],composite z-score [17],composite z-score [18],composite z-score [19],composite z-score [20]
O=C1O[C@H](c2ccccc2)[C@H](c2ccccc2)N2[C@H]1[C@@H](C(=O)Nc1nc3ccccc3s1)[C@]1(C(=O)Nc3ccc(C#CCCO)cc31)[C@H]2c1ccc(O)cc1,-0.309,0.931,-0.0074,1.01,0.947,1.2,1.27,0.912 (inactive),0.652,-0.0581,1.55,0.758 (inactive),0.936 (inactive),1.14 (inactive),2.39,-0.672 (inactive),0.0769,0.744,1.13,0.346
COC(=O)[C@@]1(Cc2ccccc2)[C@@H]2C(=CC(=O)[C@H]2CC(=O)C(=O)N(C)C)CN1C(=O)c1ccccc1,0.152,-0.0069,0.305,1.21,1.39,1.98,1.32,-1.26 (inactive),0.962,0.113,0.777,-1.06 (inactive),0.378 (inactive),-0.251 (inactive),3.22,0.844 (inactive),0.262,-0.434,1.06,0.156
COc1cc(OC)c(C(O)C2C=CC3C(=O)N(c4ccccc4)C(=O)C3N2Nc2ccccc2)cc1Br (stereo not given),0.0555,-0.01,0.0393,0.208,0.878,1.66,0.936,0.203 (inactive),0.558,0.0139,1.2,-0.465 (inactive),1.09 (inactive),0.326 (inactive),2.53,-0.604 (inactive),0.167,0.0401,0.862,-0.0828
C=CCC(OC(C)=O)[C@@H]1[C@@H](N(Cc2cc3ccccc3o2)C(=O)Cc2ccc(F)cc2)c2cc(OCCCO)ccc2N1C(=O)c1ccc2ccccc2c1 (stereo not given in full),-0.0245,-0.186,-0.116,-0.121,-0.367,-0.32,-0.432,-1.92 (inactive),0.45,-0.0994,-0.381,-0.313 (inactive),0.716 (inactive),-0.538 (inactive),-0.383,-1.07 (inactive),-0.0708,0.437,-0.44,-0.112
COc1ccc([Si](C)(C)[C@H]2[C@H](CCO)O[C@@]3(C(=O)N(Cc4cccc(N5C(=O)COc6ccccc65)c4)c4ccccc43)[C@@H]2C)cc1,0.295,0.15,-0.0877,0.126,-0.298,0.727,0.828,-2.07 (inactive),-0.203,-0.333,0.911,1.5 (inactive),-0.845 (inactive),16.8 (active),0.795,1.98 (inactive),-0.0021,0.164,0.14,-0.148
C=CCOC(=O)[C@H]1[C@@H]2C(=O)O[C@@H](c3ccccc3)[C@@H](c3ccccc3)N2[C@@H](c2ccc(OCCOC(=O)[C@H]3C[C@H]4C(=O)N[C@@H](CCCCNC(C)=O)C(=O)N4[C@H]3c3ccc(O)cc3)cc2)[C@]12C(=O)Nc1ccccc12,-0.0493,0.498,-0.0736,0.0817,0.307,0.285,0.999,-1.15 (inactive),0.352,-0.0994,1.54,-5.42 (inactive),-1.54 (inactive),0.491 (inactive),2.27,3.05 (inactive),0.0557,1.63,0.991,-0.0509
CN(C)CCCCNC(=O)[C@@H]1C[C@@H]2C(=O)N[C@@H](Cc3ccccc3)C(=O)N2[C@@H]1c1cccc(OCCO)c1,-0.185,0.971,0.0281,0.645,-0.729,0.382,0.905,3.35 (inactive),0.218,0.0524,1.55,-5.59 (inactive),-1.63 (inactive),-1.09 (inactive),1.5,2.67 (inactive),-0.125,1.45,1.06,-0.131
CN(C)C(=O)C1N=C(c2ccc(OCCCO)cc2)N(c2ccccc2)O1 (stereo not given),-0.135,0.18,0.0097,0.929,1.19,0.869,1.39,4.85 (inactive),0.514,0.107,1.56,-0.0944 (inactive),-1.17 (inactive),-0.582 (inactive),1.72,1.15 (inactive),-0.244,1.41,1.05,0.123
Cc1ccc(S[C@]2(C(=O)NCCCN(C)C)CC(=O)N(C3CCCCC3)[C@@H]2c2ccc(CO)cc2)cc1,0.655,-1.19,-0.0885,-0.418,-0.503,1.43,0.98,-0.404 (inactive),-0.249,-0.132,-0.0316,-0.96 (inactive),-2.22 (inactive),-0.655 (inactive),0.555,0.457 (inactive),0.0321,-0.561,-0.662,-0.106
Cc1ccc(S[C@]2(C(=O)O)CC(=O)N(Cc3cc(C(F)(F)F)cc(C(F)(F)F)c3)[C@@H]2c2ccc(CO)cc2)cc1,0.591,-0.378,-0.175,-1.71,-2.43,0.203,0.406,0.0661 (inactive),-0.395,-0.464,-0.224,0.952 (inactive),-0.539 (inactive),-0.0248 (inactive),1.53,-1.17 (inactive),-0.142,-1.6,-2.63,-0.373
